Hits are enriched below; roughly 2.6% of the tested compounds scored in any of these assays.
Cruzain Triton = blocks cruzain activity in presence of Triton detergent; P25779; Potency, µM, inactives show max response, negative = inhibition, usual class: inhibitors; purified cruzain, Z-FR-AMC fluorescence, 0.01% Triton; actives 0.43% (n = 200,000); AID 1478;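 also: plate controls were neutral wells for no effect and buffer without enzyme for full effect; nearly all actives have a fitted effect of over 40% in size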
Target sequence (P25779 123-467 limits assumed): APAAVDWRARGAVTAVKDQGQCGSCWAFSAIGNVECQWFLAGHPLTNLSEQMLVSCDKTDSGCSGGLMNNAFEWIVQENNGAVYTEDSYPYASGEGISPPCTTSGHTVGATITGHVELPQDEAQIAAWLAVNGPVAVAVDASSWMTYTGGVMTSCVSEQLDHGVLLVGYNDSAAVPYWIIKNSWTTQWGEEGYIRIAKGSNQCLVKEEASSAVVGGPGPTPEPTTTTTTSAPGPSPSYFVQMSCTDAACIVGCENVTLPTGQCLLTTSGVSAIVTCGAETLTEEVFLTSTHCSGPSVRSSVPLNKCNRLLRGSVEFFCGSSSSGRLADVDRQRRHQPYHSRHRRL
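Sodium acetate buffer (100 mM, pH 5.5) containing 5 mM DTT and 0.01% Triton X-100 hosted 1.5 nM cruzain and test compound for 15 min at room temperature. Cleavage of 2 uM Z-FR-AMC was then tracked by fluorescence.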
Cruzain noTriton = blocks cruzain activity in detergent-free assay | actives 2.3% (n = 200,000) | purified cruzain, Z-FR-AMC fluorescence, no detergent | P25779 | AID 1476 | Potency, µM, inactives show max response, negative = inhibition, actives largely listed as inhibitors;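 also: plate controls were enzyme without inhibitor for no effect and buffer without enzyme for full effect; nearly all actives have a fitted effect of over 40% in size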
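Purified cruzain at 1.5 nM, pre-incubated 15 min with compound at room temperature in 100 mM sodium acetate pH 5.5, 5 mM DTT, 0.00005% Triton X-100. Reaction started with 2 uM Z-FR-AMC; AMC fluorescence increase over 60 s gives rate.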
An asterisk follows results filed as active; ? = inconclusive. Calls follow the shape of the dose curve; as a rule, active = well fitted curve in the direction sought with a large enough effect; inconclusive = small, poorly fitted or top-dose-only effect, or another doubt; inactive = no such curve, though single readings can be large; an effect the other way counts as inactive or inconclusive. Potency is read from the fitted curve at half-maximal effect.

SMILES	Cruzain Triton	Cruzain noTriton
Nc1nc(Cn2nnc(-c3ccccc3Cl)n2)nc(N2CCOCC2)n1	2%	12%
N#Cc1c(SCc2ccccc2)sc(C(=O)c2ccccc2)c1N	-5%	1%
COc1ccc2[nH]c(=O)c(CN(CCc3cccc(C)c3)C(C)=O)cc2c1	-2%	-2%
CCOC(=O)c1ccc(N2C(=O)c3[nH]nc(-c4ccc(C)cc4)c3C2c2ccc(O)cc2)cc1 (stereo not given)	-5%	?
CCN(CC)CCOc1ccc(/C(=C(\Cl)c2ccccc2)c2ccccc2)cc1	-7%	2%
CN(C)c1ccc(C(CC(=O)c2ccccc2)C2CCCCC2=O)cc1 (stereo not given)	-1%	6%
Cc1ccc(-n2c(C)cc(/C=C3/C(=N)N4C(c5ccccc5)=CSC4=NC3=O)c2C)cc1	1%	6.3µM*
COC(=O)CN(C#N)c1nc(C)cc(C)n1	-2%	-2%
COCCNC(=O)c1ccccc1NC(=O)COc1ccccc1	0%	-7%
COCCn1cnc2cc(C)c(C)cc21	-2%	-6%
Cc1c(Cl)c([N+](=O)[O-])nn1Cc1ccc(C(=O)N/N=C\c2cccc(Br)c2)o1	3%	?
CC(=O)C1=C(c2ccc(Cl)c(Cl)c2)N(C(C)=O)n2c(nnc2-c2ccccc2)S1	-1%	-5%
CCOC(=O)c1c(NC(=O)CSc2n[nH]c(CNc3ccccc3)n2)sc(C)c1C	1%	-13%
CCCC(=O)Nc1sc(C)c(-c2ccc(C(C)CC)cc2)c1C#N (stereo not given)	9%	7.9µM*
COc1ccccc1-c1ccc(/C=C2/C=C(CC(C)C)OC2=O)o1	-24%	32µM*
N=C1/C(=C/c2cccn2CCOc2ccccc2)C(=O)N=C2SC=C(c3ccccc3)N12	0%	6.3µM*
CC(C)(C)C(=O)N1CCN(c2nc3c(F)cccc3s2)CC1	1%	-8%
CCOc1ccc(C2C(=O)N(C3CCCCCC3)CC(=O)N2CCC2=CCCCC2)cc1OC (stereo not given)	0%	26%
CCCC1CCC(C2=N/C(=C\c3ccc(OC)c(OC)c3)C(=O)O2)CC1 (stereo not given)	1µM*	2.5µM*
O=C(CCCN1C(=O)c2ccccc2C1=O)Nc1ccc(S(=O)(=O)N2CCOCC2)cc1	0%	-7%
O=C(Nc1ccc2oc(-c3ccc4ccccc4c3)nc2c1)c1cc(Br)ccc1Cl	0%	-1%
CCOC(=O)n1c(=O)oc2ccccc21	7%	2%
CCOC(=O)c1cnc2c(ccc3ccccc32)c1Nc1ccc(N(C)C)cc1	-1%	-5%
O=C(N/N=C/C=C/c1ccco1)c1cccnc1	-10%	-3%
CCOC(=O)c1cnc(-n2nc(C)cc2C)nc1NC	0%	15%
SMILES	Cruzain Triton	Cruzain noTriton
Cc1ccc(-n2c(O)c(C=Nc3ccc4c(c3)OCO4)c3ccccc3c2=O)cc1C	-1%	10µM*
Oc1ccc(Nc2nc(NCC3CCCO3)c3ccccc3n2)cc1 (stereo not given)	-25%	-27%
O=C1C2C3c4ccccc4C(c4ccccc43)[C@@H]2C(=O)N1c1nc(-c2ccccc2)cs1 (stereo not given in full)	-4%	13µM*
CCOC(=O)c1[nH]c(C)c(C(=O)OCC(=O)N2CC(=O)Nc3ccccc32)c1C	-6%	-4%
COC(=O)c1cc2sc(Cl)cc2n1CC(=O)NCCC(C)C	3%	25µM*
COc1cc(NS(=O)(=O)c2ccc(Nc3nc(-c4cccc([N+](=O)[O-])c4)cs3)cc2)nc(OC)n1	-9%	32µM*
O=C1C(Cl)=C(N2CCOCC2)C(=O)N1c1cccc(Cl)c1	13µM*	13µM*
COc1ccccc1Nc1nc(-c2c(C)[nH]c3ccccc23)cs1	-5%	25µM*
O=C(Nc1ccc(NC(=S)NC(=O)c2cccs2)cc1)c1ccccc1	-4%	14%
COc1ccc(NS(=O)(=O)c2ccc(NC(=S)NC(=O)/C=C/c3ccccc3)cc2)nn1	-13%	32µM*
CN(C)CCNc1ncnc2c1cnn2-c1cccc(Cl)c1	-1%	-2%
O=C1COc2ccc(-c3csc(=Nc4ccc(OC(F)F)cc4)n3CC3CCCO3)cc2N1 (stereo not given)	-6%	5%
O=C(O)C1CCCCC1C(=O)N1CC=C(c2ccccc2)CC1 (stereo not given)	0%	-9%
CN(C)c1ccc(C(CNS(=O)(=O)c2ccc(F)cc2)c2c[nH]c3ccccc23)cc1 (stereo not given)	-10%	32µM*
CC(C)C(NC(=O)c1ccco1)C(=O)NCC(c1ccco1)N1CCCCC1 (stereo not given)	14µM*	?
O=C(CSc1nc2c([nH]c3ccccc32)c(=O)n1-c1ccccc1)Nc1ccc2c(c1)OCCO2	-5%	25µM*
Cc1ccc(CSc2nnc(-c3cccc(S(=O)(=O)N4CCOCC4)c3)n2CC(C)C)cc1	-3%	?
Cc1ccc(N2CCN(S(=O)(=O)c3ccc4[nH]c5c(c4c3)CCCCC5)CC2)c(C)c1	3%	3.2µM*
CSc1ccccc1NC(=O)CCS(=O)(=O)c1nc(-c2ccc3c(c2)OCO3)cc(C(F)(F)F)n1	-11%	?
Cc1ccc2c(CC(=O)Nc3ccc(S(=O)(=O)N4CCCC(C)C4)cc3)coc2c1 (stereo not given)	-8%	?
CCCCOc1ccc(C2C(C(=O)Nc3ccccc3OC)=C(C)Nc3nnnn32)cc1OC (stereo not given)	-1%	14%
Cc1oc(C)c2c(=O)cc(-c3ccc4c(c3)OCO4)cc(OC(=O)c3ccccc3Br)c12	-9%	16µM*
COc1cc(/C=C/c2nc(C#N)c(NC(C)c3ccccc3)o2)cc(OC)c1OC (stereo not given)	7%	?
O=C(COC(=O)c1cccc(N2C(=O)c3ccccc3C2=O)c1)Nc1ccccc1	-2%	6%
CCN(CC)C(=O)CSc1nc2ccccc2c(=O)n1-c1cccc(OC)c1	-2%	-1%
SMILES	Cruzain Triton	Cruzain noTriton
Cc1nc(NC(=S)NC(=O)COc2ccc(Cl)cc2)ccc1Br	1%	?
COc1cccc(C(=O)Nc2ccccc2-c2nc3ccccc3s2)c1	0%	7%
CC(=O)c1c(C)[nH]c(C(=O)OCC(=O)Nc2cc(S(=O)(=O)N3CCCC3)ccc2Cl)c1C	-5%	-2%
CN1C(=O)/C(=C\c2cc(N=Nc3ccccc3)ccc2O)SC1=S	-2%	25µM*
CCC1(C)Cc2c(sc3nc(SCC(=O)O)[nH]c(=O)c23)CO1 (stereo not given)	-1%	6%
COc1ccc(OC)c(NC(=O)CSc2nnc(Cc3cccn3C)n2CCc2ccccc2)c1	-4%	?
CCCCCCCCOC(=O)C[N+](C)(C)C/C=C(/C)Cl	-4%	6%
CCOC(=O)c1c2n(c3ccc(OC(C)=O)cc13)CCC2	1%	-2%
Oc1ccc(CN2CCCc3ccccc32)c2cccnc12	-6%	25µM*
COc1ccccc1[C@@H]1C(c2ccccc2)=NN(c2ccc(Br)cc2)[C@H]1C(=O)N1CCOC1=O	0%	18µM*
CCOc1ccc(N2C(=O)CS(=O)(=O)C23C(=O)N(Cc2cccc(Cl)c2)c2ccccc23)cc1 (stereo not given)	-3%	10µM*
CC(C)CC1(C(=O)O)C=CCN1C(=O)c1ccccc1 (stereo not given)	2%	-5%
N=c1oc2ccccc2cc1-c1nc(-c2ccccc2)cs1	-14%	?
Cc1noc(/C=C/N(C)C)c1S(=O)(=O)N(C)CC(=O)NC1CCCCC1	-2%	-2%
CN(C)c1ncc2ncc(=O)n(CCc3ccccc3)c2n1	-5%	-12%
O=C(CNc1cccc(Cl)c1)c1ccc(Cl)cc1	7%	32µM*
CCN1CCN(C(=O)c2ccc3c(c2)N(Cc2c(F)cccc2Cl)C(=O)c2ccccc2S3)CC1	4%	-3%

Screening data deposited in PubChem BioAssay by National Center for Advancing Translational Sciences (NCATS).
